In PubChem BioAssay:
Calls of active or inactive are those of the source. How the calls were made is not given here.

The molecules below were run against Protein kinase 7 (PK7), Plasmodium falciparum 3D7 (PF3D7_0213400) (UniProt Q7YTF7) (assay: inhibition of Plasmodium PK7 catalytic activity – biochemical, TCAMS antimalarial set, Kinase-Glo luminescence (AID 1159587)). Details: recombinant PfPK7, Kinase-Glo ATP depletion luminescence.
Sequence of Protein kinase 7 (PK7), Plasmodium falciparum 3D7 (PF3D7_0213400) (Q7YTF7 1-343): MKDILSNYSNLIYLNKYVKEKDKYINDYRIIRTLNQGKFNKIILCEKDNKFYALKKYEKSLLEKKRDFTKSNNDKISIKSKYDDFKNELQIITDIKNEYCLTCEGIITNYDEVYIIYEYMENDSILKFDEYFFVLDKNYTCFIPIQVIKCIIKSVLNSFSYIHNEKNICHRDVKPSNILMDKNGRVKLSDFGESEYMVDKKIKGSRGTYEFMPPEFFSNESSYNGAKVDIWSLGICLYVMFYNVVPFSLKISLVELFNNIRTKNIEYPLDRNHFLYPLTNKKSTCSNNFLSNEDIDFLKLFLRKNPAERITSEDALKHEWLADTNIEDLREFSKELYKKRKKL

outcome, inactive:
CCCN(CCC)CCCOc1ccc(C(=O)c2c(-c3ccc(OCCCN(CCC)CCC)cc3)oc3ccc(Cl)cc23)cc1
O=C(/C=C/c1ccc(Cl)c(Cl)c1)NCCCCCN1CCC(NC(=O)NC2CCCC2)CC1
CCc1[nH]nc(C(=O)NC2CCN(CC3(c4ccc(OC)cc4)CCCCC3)CC2)c1C
CCN1CCN(CCCNc2ccnc3cc(Cl)ccc23)CC1
COc1nc(Nc2cccc(C)c2)nc(OC)n1
CC(C)(C)C(Cn1ccnc1)NCc1cn[nH]c1-c1ccc(-c2ccccc2)cc1 (stereo unspecified)
CN(C)c1ccc(CN2CCC(NC(=O)c3ccc(-c4ccc(N(C)C)cc4)s3)CC2)cc1
O=C(NCc1cccs1)[C@H](Cc1ccccc1)Nc1ccnc(NCC2CCCCC2)n1
CCCCCCN(CCCCCC)CCCCNc1c2ccc(Cl)cc2nc2ccc(OC)cc12
Cc1cc2c(cc1C(F)(F)F)N(C(=O)Nc1cc(OCCN(C)C)cc(C(F)(F)F)c1)CC2
CNCCCNc1ccnc2cc(Cl)ccc12
COc1ccc(C)c(Nc2ccnc(Nc3ccc(-c4cnc[nH]4)cc3)n2)c1
Cc1ccc(Cn2ncc(N3CCCNCC3)c(Cl)c2=O)cc1NC(=O)Nc1ccc(-c2ccccc2)cc1
CN1CCN(c2ccnc3ccc(NC(=O)Nc4ccc(-c5ccncc5)c(C#N)c4)cc23)CC1
CC(C(=O)NC1CCN(c2ccnc(Nc3ccc(F)cc3)n2)C1)c1ccc(Cl)cc1 (stereo unspecified)
COc1cc2nc(N(C)C)nc(Nc3ccc4c(cnn4Cc4ccccc4)c3)c2cc1OC
